In PubChem BioAssay (EPA / NIEHS):
The source made the active and inactive calls. How the source made its calls: active means hit-call score of the fitted dose curve at least 0.9, where 1 is the maximum; inactive means score below 0.9.

Assays:
[1] = read-out: Matrix Metallopeptidase 1 (MMP1), MMP1 (gene 4312); assay: BSK_BF4T_MMP1: BioMAP Diversity Plus: BF4T Assay for Matrix Metallopeptidase 1 (MMP1) Biomarker Activity (AID 2284270); settings: primary human bronchial epithelial cells with fibroblasts
Procedure, shortened: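 MMP-1 quantified by ELISA in primary human bronchial epithelial/dermal fibroblast co-cultures, 24 hours post-dosing, with DMSO as baseline; parallel sulforhodamine B staining (560 nm) tracks overt cytotoxicity.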

[2] = read-out: Tissue plasminogen activator (tPA), PLAT (gene 5327); assay: BSK_BF4T_tPA: BioMAP Diversity Plus: BF4T Assay for Tissue plasminogen activator (tPA) Biomarker Activity (AID 2284272); settings: primary human bronchial epithelial cells with fibroblasts
Procedure, shortened: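 tPA level quantified by ELISA at 24 h post-treatment in bronchial epithelial/dermal fibroblast co-cultures, gain of signal scored against DMSO baseline. Parallel cultures stained with 0.1% SRB (560 nm) to flag overt cytotoxicity.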

[3] = read-out: Plasminogen Activator Inhibitor-1 (PAI1), SERPINE1 (gene 5054); assay: BSK_BF4T_PAI1: BioMAP Diversity Plus: BF4T Assay for Plasminogen Activator Inhibitor-1 (PAI1) Biomarker Activity (AID 2284273); settings: primary human bronchial epithelial cells with fibroblasts
Procedure, shortened: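 PAI-1 levels quantified by ELISA 24 h post-dosing in bronchial epithelial cell plus dermal fibroblast cultures. Signal gain referenced to DMSO baseline. Sulforhodamine B total-protein staining of parallel wells checked cytotoxicity.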

[4] = read-out: urokinase Plasminogen Activator (uPA), PLAU (gene 5328); assay: BSK_BF4T_uPA: BioMAP Diversity Plus: BF4T Assay for urokinase Plasminogen Activator (uPA) Biomarker Activity (AID 2284275); settings: primary human bronchial epithelial cells with fibroblasts
Procedure, shortened: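 uPA levels measured by ELISA at 24 hours in BF4T cultures (bronchial epithelial cells plus dermal fibroblasts) and compared with DMSO; cytotoxicity tracked in parallel cultures by sulforhodamine B staining.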

[5] = read-out: Matrix Metallopeptidase 9 (MMP9), MMP9 (gene 4318); assay: BSK_BF4T_MMP9: BioMAP Diversity Plus: BF4T Assay for Matrix Metallopeptidase 9 (MMP9) Biomarker Activity (AID 2284276); settings: primary human bronchial epithelial cells with fibroblasts
Procedure, shortened: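 MMP-9 levels were measured by ELISA after 24 h exposure of bronchial epithelial cell/dermal fibroblast co-cultures, with DMSO as baseline. Parallel cultures were stained with 0.1% SRB after TCA fixation, read at 560 nm, to flag overt cytotoxicity.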

[6] = read-out: Interferon-inducible T-cell alpha chemoattractant (ITAC), CXCL11 (gene 6373); assay: BSK_BE3C_ITAC: BioMAP Diversity Plus: BE3C Assay for Interferon-inducible T-cell alpha chemoattractant (ITAC) Biomarker Activity (AID 2284279); settings: primary human bronchial epithelial cells
Procedure, shortened: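 ELISA read-out of I-TAC after 24 h chemical dosing of human lung primary bronchial epithelial cells; gain-of-signal fit vs DMSO baseline. Parallel SRB total-protein staining (0.1% SRB, 10% TCA fixation, 560 nm) assessed cytotoxicity.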

[7] = read-out: Epidermal growth factor receptor (EGFR), EGFR (gene 1956); assay: BSK_BE3C_EGFR: BioMAP Diversity Plus: BE3C Assay for Epidermal growth factor receptor (EGFR) Biomarker Activity (AID 2284281); settings: primary human bronchial epithelial cells
Procedure, shortened: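 Human primary bronchial epithelial cells were exposed to compound for 24 h, and cell-surface EGFR was then quantified by ELISA. Activity was fitted in the positive direction against the DMSO vehicle baseline.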

KRT18 (gene 3875) = assay: BSK_BE3C_Keratin818: BioMAP Diversity Plus: BE3C Assay for Keratin 818 Biomarker Activity (AID 2284282); settings: primary human bronchial epithelial cells
Procedure, shortened: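 ELISA read-out of Keratin 8/18 in BE3C human bronchial epithelial cultures, 24 h post-dosing; positive-direction fit vs DMSO baseline.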

[8] = read-out: Matrix Metallopeptidase 9 (MMP9), MMP9 (gene 4318); assay: BSK_BE3C_MMP9: BioMAP Diversity Plus: BE3C Assay for Matrix Metallopeptidase 9 (MMP9) Biomarker Activity (AID 2284283); settings: primary human bronchial epithelial cells
Procedure, shortened: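 Human primary bronchial epithelial cells exposed 24 h to compound. MMP9 quantified by ELISA. SRB total-protein staining of parallel cultures assesses cytotoxicity. Positive-direction fit relative to DMSO.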

[9] = read-out: Plasminogen activator inhibitor-1 (PAI1), SERPINE1 (gene 5054); assay: BSK_CASM3C_PAI1: BioMAP Diversity Plus: CASM3C Assay for Plasminogen activator inhibitor-1 (PAI1) Biomarker Activity (AID 2284284); settings: primary human coronary artery smooth muscle cells
[10] = read-out: Monocyte Chemoattractant Protein-1 (MCP1), CCL2 (gene 6347); assay: BSK_hDFCGF_MCP1: BioMAP Diversity Plus: hDFCGF Assay for Monocyte Chemoattractant Protein-1 (MCP1) Biomarker Activity (AID 2284285); settings: primary human foreskin fibroblasts
Procedure, shortened: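 MCP-1 ELISA readout was taken 24 hours after dosing primary human dermal fibroblasts in the hDFCGF system, with DMSO as baseline. Parallel sulforhodamine B staining of total protein tracked overt cytotoxicity.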

[11] = read-out: Vascular cell adhesion molecule 1 (VCAM1), VCAM1 (gene 7412); assay: BSK_IMphg_VCAM1: BioMAP Diversity Plus: IMphg Assay for Vascular cell adhesion molecule 1 (VCAM1) Biomarker Activity (AID 2284286); settings: primary human endothelial cells with macrophages
Procedure, shortened: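 ELISA read-out of VCAM-1 on venular endothelial cell/macrophage co-cultures at 24 h post-treatment, with DMSO as baseline and positive-direction fitting. Parallel sulforhodamine B total-protein staining (560 nm) served as the overt cytotoxicity measure.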

[12] = read-out: Intercellular Adhesion Molecule 1 (ICAM1), ICAM1 (gene 3383); assay: BSK_hDFCGF_ICAM1: BioMAP Diversity Plus: hDFCGF Assay for Intercellular Adhesion Molecule 1 (ICAM1) Biomarker Activity (AID 2284287); settings: primary human foreskin fibroblasts
Procedure, shortened: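 ICAM-1 ELISA readout 24 h after dosing, DMSO as baseline, in human dermal foreskin fibroblast cultures. Cytotoxicity checked in parallel wells by SRB staining (0.1% SRB, 10% TCA fixation, 560 nm).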

CD40, CD40 (gene 958) = assay: BSK_IMphg_CD40: BioMAP Diversity Plus: IMphg Assay for CD40 Biomarker Activity (AID 2284288); settings: primary human endothelial cells with macrophages
Procedure, shortened: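 ELISA read-out of cell-surface CD40 at 24 h in human venular endothelial cell/macrophage co-cultures. Activity fitted in the positive direction against DMSO; parallel SRB staining (560 nm) gauges overt cytotoxicity.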

[13] = read-out: TIMP metallopeptidase inhibitor 2 (TIMP2), TIMP2 (gene 7077); assay: BSK_hDFCGF_TIMP2: BioMAP Diversity Plus: hDFCGF Assay for TIMP metallopeptidase inhibitor 2 (TIMP2) Biomarker Activity (AID 2284289); settings: primary human foreskin fibroblasts
Procedure, shortened: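 Primary human foreskin fibroblasts in the hDFCGF system, dosed for 24 h; TIMP-2 level measured by ELISA, fitted in the positive direction against DMSO; cytotoxicity checked in parallel by sulforhodamine B total protein staining.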

[14] = read-out: Interleukin-8 (IL8), CXCL8 (gene 3576); assay: BSK_IMphg_IL8: BioMAP Diversity Plus: IMphg Assay for Interleukin-8 (IL8) Biomarker Activity (AID 2284277); settings: primary human endothelial cells with macrophages
Procedure, shortened: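 IL-8 levels were measured by ELISA 24 h after dosing in primary human venular endothelial cell–macrophage cultures, referenced to DMSO; parallel SRB staining monitored overt cytotoxicity.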

[15] = read-out: Interleukin-8 (IL8), CXCL8 (gene 3576); assay: BSK_BE3C_IL8: BioMAP Diversity Plus: BE3C Assay for Interleukin-8 (IL8) Biomarker Activity (AID 2284280); settings: primary human bronchial epithelial cells
Procedure, shortened: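 Primary human bronchial epithelial cells (BE3C system) were exposed to test chemical for 24 h, and IL-8 levels were then measured by ELISA. Activity was fitted in the positive (gain-of-signal) direction against a DMSO negative-control baseline.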

Measured: outcome

COC(F)(C(F)F)C(F)(F)F (centres undefined)
not listed: [13] | [14] | [15]
inactive: all other assays above

CCOC(=O)CC(=O)C(F)(F)C(F)(F)F
not listed: [14] | [15]
inactive: all other assays above

OCC(O)CC(F)(F)C(F)(F)C(F)(F)C(F)(F)F (centres undefined)
not listed: [15]
inactive: all other assays above

NC(=O)C(F)(F)C(F)(F)C(F)(F)C(F)F
not listed: [14] | [15]
inactive: all other assays above

O=S(=O)(O)CCC(F)(F)C(F)(F)C(F)(F)C(F)(F)F
not listed: [13] | [14] | [15]
inactive: all other assays above

NCC(F)(F)C(F)(F)C(F)(F)C(F)(F)C(F)(F)C(F)(F)C(F)(F)C(F)(F)F
not listed: [13] | [14]
inactive: all other assays above
